Assay results: PubChem BioAssay (Tox21)
Results filed as inconclusive are left out. Entries that show only a call come without a potency. The source made the active and inactive calls. Unless noted, calls come from the whole dose curve; as a rule, active = well fitted curve in the direction sought with a large enough effect in the repeat runs; inconclusive = weak or mixed curves; inactive = no such curve, though single readings can be large; an effect the other way counts as inactive or inconclusive.

Key:
[1] = qHTS assay to identify small molecule agonists of the peroxisome proliferator-activated receptor delta (PPARd) signaling pathway - cell viability counter screen (AID 743211); note: nearly all actives have a fitted effect of over 55% in size; note: potency is the fitted concentration of half-maximal effect
Procedure, shortened: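 In the same wells used for beta-lactamase reporter measurement, cytotoxicity is scored by CellTiter-Glo. HEK293H PPARd-bla cells receive compound for 17 h at 37C following a 5 h settling period.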

[2] = qHTS assay to identify small molecule antagonists of the peroxisome proliferator-activated receptor delta (PPARd) signaling pathway - cell viability counter screen (AID 743213); note: nearly all actives have a fitted effect of over 50% in size
Procedure, shortened: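 PPARd-bla HEK293H cells (3000/well) got compound plus 300 nM L165041 agonist for 17 h at 37 C. Viability in the same wells came from CellTiter-Glo luminescence after 30 min at room temperature.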

[3] = biological target: Bile acid receptor (Homo sapiens) (UniProt Q96RI1); test: qHTS assay to identify small molecule antagonists of the farnesoid-X-receptor (FXR) signaling pathway (AID 743217; active = well fitted inhibition curve with a large enough effect in the signal ratio in the repeat runs, not every such curve was filed as active; the % refers to the signal ratio)
Sequence of Bile acid receptor (Homo sapiens) (Q96RI1 whole entry, looked up): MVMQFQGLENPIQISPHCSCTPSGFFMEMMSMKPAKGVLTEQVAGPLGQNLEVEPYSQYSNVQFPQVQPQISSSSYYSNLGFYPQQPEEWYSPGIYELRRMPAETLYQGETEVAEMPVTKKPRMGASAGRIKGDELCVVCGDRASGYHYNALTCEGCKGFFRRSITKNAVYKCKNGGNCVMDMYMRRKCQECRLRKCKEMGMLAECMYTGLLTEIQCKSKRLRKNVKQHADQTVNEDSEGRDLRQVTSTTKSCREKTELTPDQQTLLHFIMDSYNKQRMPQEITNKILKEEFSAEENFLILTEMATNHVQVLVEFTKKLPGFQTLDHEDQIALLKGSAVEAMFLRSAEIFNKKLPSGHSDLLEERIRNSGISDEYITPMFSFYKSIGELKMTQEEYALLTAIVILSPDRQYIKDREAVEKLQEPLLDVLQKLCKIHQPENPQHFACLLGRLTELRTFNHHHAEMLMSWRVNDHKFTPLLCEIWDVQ
Procedure, shortened: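 HEK 293T FXR-UAS-bla, 5000 cells/well; compound + CDCA 50 uM final; 16 h, 37 °C; B/G FRET substrate 2 h RT; fluorescence.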

[4] = qHTS assay to identify small molecule agonists of the farnesoid-X-receptor (FXR) signaling pathway - cell viability counter screen (AID 743218); note: nearly all actives have a fitted effect of over 45% in size
Procedure, shortened: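 HEK 293T FXR-bla cells; 5 h pre-incubation, 16 h compound exposure at 37 C; LiveBLAzer substrate 2 h RT, then CellTiter-Glo 30 min RT, luminescence.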

[5] = biological target: Bile acid receptor (Homo sapiens) (UniProt Q96RI1); test: qHTS assay to identify small molecule agonists of the farnesoid-X-receptor (FXR) signaling pathway (AID 743220; active = well fitted activation curve with a large enough effect in the signal ratio in the repeat runs, not every such curve was filed as active; the % refers to the signal ratio)
Procedure, shortened: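 Beta-lactamase reporter under UAS control in GeneBLAzer FXR HEK 293T cells (5000/well) measured with LiveBLAzer FRET substrate after 2 h at room temperature. Compound exposure lasted 16 h at 37C.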

[6] = biological target: Vitamin D3 receptor (Homo sapiens) (UniProt P11473); test: qHTS assay to identify small molecule agonists of the vitamin D receptor (VDR) signaling pathway (AID 743222; calls by dose curve)
Sequence of Vitamin D3 receptor (Homo sapiens) (P11473 whole entry, looked up): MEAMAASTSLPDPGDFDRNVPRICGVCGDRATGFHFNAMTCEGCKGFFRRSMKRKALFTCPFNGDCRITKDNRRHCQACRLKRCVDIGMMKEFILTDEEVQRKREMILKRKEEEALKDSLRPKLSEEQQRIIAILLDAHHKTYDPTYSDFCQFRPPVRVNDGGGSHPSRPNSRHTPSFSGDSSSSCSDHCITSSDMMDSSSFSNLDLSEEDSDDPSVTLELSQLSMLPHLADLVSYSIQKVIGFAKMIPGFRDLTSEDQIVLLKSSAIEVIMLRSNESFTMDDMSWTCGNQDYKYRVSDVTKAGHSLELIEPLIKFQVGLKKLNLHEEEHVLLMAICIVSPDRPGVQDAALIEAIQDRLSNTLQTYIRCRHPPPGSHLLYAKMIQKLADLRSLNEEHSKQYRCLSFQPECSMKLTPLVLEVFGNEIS
Procedure, shortened: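 VDR-bla cells, 2,000/well; 4 h preincubation 37C; cpd (DMSO) 16 h; LiveBLAzer B/G substrate 2 h RT; fluorescence intensity read.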

[7] = biological target: Vitamin D3 receptor (Homo sapiens) (UniProt P11473); test: qHTS assay to identify small molecule antagonists of the vitamin D receptor (VDR) signaling pathway (AID 743223; active = well fitted inhibition curve with a large enough effect in the signal ratio in the repeat runs, not every such curve was filed as active; the % refers to the signal ratio)
Procedure, shortened: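 Inhibition of agonist-driven VDR signalling is scored in VDR-bla cells: 3 nM final 1alpha,25-dihydroxyvitamin D3 plus compound, 16 h at 37C, then beta-lactamase detection by FRET substrate fluorescence after 2 h.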

[8] = qHTS assay to identify small molecule agonists of the vitamin D receptor (VDR) signaling pathway - cell viability counter screen (AID 743224); note: series mostly up to about 63 µM; nearly all actives have a fitted effect of over 50% in size
Procedure, shortened: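 Luminescence from CellTiter-Glo, read after 30 min at room temperature, reports viability of VDR-bla cells treated with compounds for 16 h at 37C in the wells used for the beta-lactamase FRET read.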

[9] = qHTS assay to identify small molecule agonists of the endoplasmic reticulum stress response signaling pathway (AID 1159516; active = well fitted activation curve with a large enough effect in the signal ratio in the repeat runs, not every such curve was filed as active; the % refers to the signal ratio)
Procedure, shortened: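 Read-out is beta-lactamase cleavage of a FRET substrate (405 nm excitation; 460 and 530 nm emissions) in ESRE-bla HeLa cells after a 5 hr compound exposure at 37 C. Substrate incubation ran 2 hr at room temperature.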

[10] = qHTS assay to identify small molecule agonists of the endoplasmic reticulum stress response signaling pathway - cell viability counter screen (AID 1159517; calls by dose curve;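 note: HeLa cells carrying an ER stress response element beta-lactamase reporter; series mostly up to about 61 µM; nearly all actives have a fitted effect of over 50% in size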)
Procedure, shortened: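 ESRE-bla HeLa cells, 1,500 per well, seeded overnight then treated with compounds for 5 hr at 37 C. After the beta-lactamase read, viability in the same wells is measured by CellTiter-Glo luminescence after 30 min at room temperature.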

[11] = qHTS assay to identify small molecule antagonists of the retinoid-related orphan receptor gamma (ROR-gamma) signaling pathway - cell viability counter screen (AID 1159520); note: nearly all actives have a fitted effect of over 50% in size
Procedure, shortened: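 Tet-on ROR gamma CHO cells were given compounds for 2 hr, then doxycycline hyclate at 1 uM final, and incubated 16 hr at 37 C. Viability was measured as ATP content by CellTiter-Glo luminescence.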

[12] = biological target: Nuclear receptor ROR-gamma (Homo sapiens) (UniProt P51449); test: qHTS assay to identify small molecule antagonists of the retinoid-related orphan receptor gamma (ROR-gamma) signaling pathway (AID 1159521)
Procedure, shortened: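 Test compounds were applied to Tet-on RORγ CHO cells 2 h ahead of doxycycline hyclate (1 uM final). Luciferase reporter activity was quantified by luminescence after 16 h at 37 C and 5% CO2.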

[13] = qHTS assay to identify small molecule agonists of the AP-1 signaling pathway - cell viability counter screen (AID 1159525; calls by dose curve; note: nearly all actives have a fitted effect of over 55% in size; note: potency is the fitted concentration of half-maximal effect)
Procedure, shortened: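 AP-1-bla ME-180 cells in Opti-MEM with 0.5% dialyzed FBS, compound exposure 5 h at 37 C in 15-point titration. Viability read in the same wells as ATP content by CellTiter-Glo luminescence, normalised to tetra-n-octylammonium bromide and DMSO controls.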

[14] = qHTS assay to identify small molecule agonists of the AP-1 signaling pathway (AID 1159526; calls by dose curve)
[15] = biological target: Retinoic acid receptor RXR-alpha (Homo sapiens) (UniProt P19793); test: qHTS assay to identify small molecule agonists of the RXR signaling pathway (AID 1159527; calls by dose curve; note: nearly all actives have a fitted effect of over 35% in size)
Sequence of Retinoic acid receptor RXR-alpha (Homo sapiens) (P19793 whole entry, looked up): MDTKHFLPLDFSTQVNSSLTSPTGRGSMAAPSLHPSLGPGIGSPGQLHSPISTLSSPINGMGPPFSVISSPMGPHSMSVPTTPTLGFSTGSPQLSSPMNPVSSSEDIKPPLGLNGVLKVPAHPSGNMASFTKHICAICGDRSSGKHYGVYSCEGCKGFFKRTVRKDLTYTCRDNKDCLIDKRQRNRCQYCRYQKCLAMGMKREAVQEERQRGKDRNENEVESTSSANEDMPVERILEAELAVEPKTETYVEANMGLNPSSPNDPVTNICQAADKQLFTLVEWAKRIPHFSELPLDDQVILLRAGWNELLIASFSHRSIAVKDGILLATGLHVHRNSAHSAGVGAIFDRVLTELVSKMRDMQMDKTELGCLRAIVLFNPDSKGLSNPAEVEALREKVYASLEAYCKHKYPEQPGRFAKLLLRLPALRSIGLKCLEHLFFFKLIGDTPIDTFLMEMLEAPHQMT
Procedure, shortened: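 Using 9-cis retinoic acid as the reference agonist, chemicals were tested in HEK 293T cells […] for 16 hr; substrate loading lasted 2 hr at room temperature.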

[16] = biological target: Peroxisome proliferator-activated receptor delta (Homo sapiens) (UniProt Q03181); test: qHTS assay to identify small molecule antagonists of the peroxisome proliferator-activated receptor delta (PPARd) signaling pathway (AID 743215; active = well fitted inhibition curve with a large enough effect in the signal ratio in the repeat runs, not every such curve was filed as active; the % refers to the signal ratio;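 note: cells stimulated with agonist L165041 at 300 nM final during compound exposure; series mostly up to about 62 µM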)
Sequence of Peroxisome proliferator-activated receptor delta (Homo sapiens) (Q03181 whole entry, looked up): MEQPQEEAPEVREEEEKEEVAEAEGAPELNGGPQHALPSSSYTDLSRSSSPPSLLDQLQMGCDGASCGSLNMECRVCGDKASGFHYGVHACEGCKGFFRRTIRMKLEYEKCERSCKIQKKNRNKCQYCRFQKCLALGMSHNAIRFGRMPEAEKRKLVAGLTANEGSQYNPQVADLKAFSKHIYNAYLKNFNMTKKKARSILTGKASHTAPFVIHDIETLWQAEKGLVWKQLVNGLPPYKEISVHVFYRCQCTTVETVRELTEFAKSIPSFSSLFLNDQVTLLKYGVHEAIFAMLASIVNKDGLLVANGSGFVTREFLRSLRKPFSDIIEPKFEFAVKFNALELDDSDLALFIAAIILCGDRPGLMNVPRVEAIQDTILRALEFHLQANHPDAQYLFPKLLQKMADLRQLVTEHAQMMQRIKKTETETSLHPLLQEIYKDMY
Procedure, shortened: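 Read-out is beta-lactamase FRET fluorescence, measured 2 h after substrate addition at room temperature. Beforehand, UAS-bla HEK293H cells carrying the PPARd reporter were exposed to compounds with L165041 at 300 nM final for 17 h at 37 C.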

[17] = qHTS assay to identify small molecule antagonists of the farnesoid-X-receptor (FXR) signaling pathway - cell viability counter screen (AID 743221; active = well fitted cell-killing curve with a large enough effect in the repeat runs, not every such curve was filed as active; note: nearly all actives have a fitted effect of over 50% in size)
Procedure, shortened: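 Here viability was scored by luminescence after CellTiter-Glo addition to wells already read for beta-lactamase. Prior treatment: compound plus CDCA (50 uM final), 16 h, 37 C, HEK 293T FXR-bla cells.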

[18] = qHTS assay to identify small molecule antagonists of the vitamin D receptor (VDR) signaling pathway - cell viability counter screen (AID 743225); note: nearly all actives have a fitted effect of over 50% in size
Procedure, shortened: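 Compounds were pinned onto VDR-bla HEK 293T cells together with 1-alpha,25-dihydroxyvitamin D3 at 3 nM final. After 16 h at 37C and 5% CO2 plus the reporter readout, cell viability was measured by CellTiter-Glo luminescence (30 min, room temperature).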

[19] = biological target: Peroxisome proliferator-activated receptor delta (Homo sapiens) (UniProt Q03181); test: qHTS assay to identify small molecule agonists of the peroxisome proliferator-activated receptor delta (PPARd) signaling pathway (AID 743212; calls by dose curve)
Procedure, shortened: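 GeneBLAzer UAS-bla HEK293H cells carrying a PPARδ construct were exposed to compounds at 37 °C. Beta-lactamase activity was read by FRET fluorescence after 2 h at room temperature with LiveBLAzer B/G substrate.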

[20] = qHTS assay to identify small molecule agonists of the NFkB signaling pathway - cell viability counter screen (AID 1159515; calls by dose curve; note: nearly all actives have a fitted effect of over 55% in size; note: potency is the fitted concentration of half-maximal effect)
Procedure, shortened: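 Luminescence from CellTiter-Glo (30 min, room temperature) gives viability, measured in the same wells as the beta-lactamase reporter read. Cells were NFkB-bla ME-180, 2,000 per well, treated 5 hr with compounds.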

SMILES | Potency [1] | Potency [2] | Potency [3] | Potency [4] | outcome [5] | Potency [6] | Potency [7] | Potency [8] | Potency [9] | Potency [10] | Potency [11] | Potency [12] | Potency [13] | Potency [14] | outcome [15] | Potency [16] | Potency [17] | Potency [18] | Potency [19] | Potency [20]
N#CNC#N | inactive | inactive | inactive | inactive | inactive | inactive | inactive | inactive | inactive | inactive | inactive | inactive | inactive | inactive | inactive |  |  |  |  | 
Cc1cc(C(F)(C(F)(F)F)C(F)(F)F)ccc1NC(=O)c1cccc(I)c1C(=O)NC(C)(C)CS(C)(=O)=O |  |  | inactive | inactive |  |  |  | inactive | inactive | inactive | inactive |  | inactive |  | inactive | inactive | inactive | inactive |  | 
CCCN(CC)CC1COC2(CCC(C(C)(C)C)CC2)O1 (stereo not given) | inactive | inactive |  | inactive |  | inactive | inactive | inactive | inactive | inactive | inactive |  | inactive | inactive | inactive |  |  | inactive | inactive | 
Clc1ccc(CCC(Cn2ccnc2)Sc2c(Cl)cccc2Cl)cc1 (stereo not given) | 29.8 µM (active) |  |  |  |  | inactive |  |  |  |  |  |  | 26.8 µM (active) |  |  |  |  |  | inactive | 23.9 µM (active)
CN(C)CCc1c[nH]c2cccc(O)c12 | inactive | inactive |  | inactive |  | inactive | inactive |  | inactive | inactive | inactive | inactive |  |  |  | inactive |  | inactive | inactive | 
O=c1[nH]c2ccccc2n1CCCN1CCC(n2c(=O)[nH]c3cc(Cl)ccc32)CC1 |  |  |  |  |  |  |  | inactive | inactive | inactive | inactive |  | inactive |  |  |  | inactive | inactive |  | 
ClCc1ccc(Cl)cc1Cl | inactive | inactive |  | inactive |  | inactive | inactive | inactive |  |  |  |  | inactive | inactive | inactive | inactive | inactive | inactive | inactive | inactive
CC(C)CCCCCOC(=O)c1ccccc1C(=O)OCCCCCC(C)C | inactive | inactive | inactive | inactive | inactive | inactive | inactive | inactive | inactive | inactive | inactive | inactive | inactive | inactive |  | inactive | inactive |  | inactive | 
